Compound activity (PubChem)
NR2F2 inh – inhibitors of human COUP-TFII (NR2F2). P24468. 370,000 tested, 0.7% active. AID 686940. HEK293T NGFI-A luciferase reporter, luminescence. inhibition, % at 8.6 µM;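 active = inhibition above a per-plate cutoff, mean inhibition of test wells between control levels plus 3 SD, cut at about 38% in these data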;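 also: cells cotransfected with COUP-TFII expression vector driving the NGFI-A reporter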
Target sequence (P24468 whole entry, looked up): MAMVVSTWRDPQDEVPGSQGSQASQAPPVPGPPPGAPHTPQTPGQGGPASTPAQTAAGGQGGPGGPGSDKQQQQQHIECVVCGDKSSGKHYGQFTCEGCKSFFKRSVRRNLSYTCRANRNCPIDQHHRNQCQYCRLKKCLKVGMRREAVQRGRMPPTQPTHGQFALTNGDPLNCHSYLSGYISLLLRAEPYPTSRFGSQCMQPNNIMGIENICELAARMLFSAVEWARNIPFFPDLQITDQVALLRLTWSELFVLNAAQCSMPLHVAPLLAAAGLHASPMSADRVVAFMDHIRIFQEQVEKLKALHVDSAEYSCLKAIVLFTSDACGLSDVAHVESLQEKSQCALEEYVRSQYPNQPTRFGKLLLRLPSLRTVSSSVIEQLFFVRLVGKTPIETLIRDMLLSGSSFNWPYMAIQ
aDG glyco up – increases alpha dystroglycan glycosylation; Pro5-aDG cells, alpha-DG glycosylation AlphaScreen (IIH6); 0% Pro5, 100% B10-LARGE cell signal; activation, % at 10 µM; 360,000 tested, 0.22% active; AID 624168;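 active = activation of at least 8% versus controls, or a plate z-score of at least 8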;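 also: Pro5 are CHO cells carrying HIG-tagged alpha-DG that lacks glycosylation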
Gli-Sufu block – antagonists of Gli-Sufu signaling | 340,000 tested, 0.74% active | AID 588413 | inhibition, % at 5 µM | Sufu-KO-LIGHT fibroblasts, Gli luciferase reporter luminescence;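 active = inhibition above about 55%, limit read from the data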
Env fusion inh – inhibitors of HIV Env-mediated cell fusion. inhibition, % at 12.3 µM. 360,000 tested, 1.1% active. HeLa-JRFL Env/CEM21 cell fusion, luciferase;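 active = mean replicate inhibition score of at least 50 and every replicate individually at or above 50; inconclusive = only one of the two criteria met; inactive = mean below 50 and not all replicates reaching 50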
GalR3 antagonist – human GalR3 antagonism; HEK293 GalR3-CNG cAMP membrane potential fluorescence; galR3 body fused to GalR1 C-terminus; inhibition, % at 3 µM; 360,000 tested, 0.44% active;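 active = inhibition above the screen-wide average plus 3 SD, cut at about 13% in these data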;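 also: forskolin and galanin both at EC90 stimulate the cells; cAMP rise reported by CNG channel membrane potential dye signal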
Target sequence (O60755 1-299 limits assumed): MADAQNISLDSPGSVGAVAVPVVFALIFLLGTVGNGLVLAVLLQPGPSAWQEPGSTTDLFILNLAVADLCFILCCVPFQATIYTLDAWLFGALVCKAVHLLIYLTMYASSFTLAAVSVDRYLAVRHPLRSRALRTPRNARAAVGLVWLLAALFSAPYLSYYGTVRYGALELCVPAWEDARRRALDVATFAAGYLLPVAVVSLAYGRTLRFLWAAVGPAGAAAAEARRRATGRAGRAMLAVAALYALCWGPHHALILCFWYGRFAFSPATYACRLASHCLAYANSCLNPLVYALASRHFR
Gli-Sufu confirm – Gli-SUFU antagonism confirmation, single concentration; AID 602428; inhibition, % at 5 µM; Sufu-KO-LIGHT cells, Gli luciferase reporter, luminescence; 2,500 tested, 40% active; shares compounds with Gli-Sufu block;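 active = mean inhibition at 5 µM reaching about 45%, limit read from the data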
SufuKO cytotox – counter-screen for Gli-SUFU antagonists: cytotoxicity; cytotoxicity, % at 5 µM; 2,500 tested, 32% active; shares compounds with Gli-Sufu block; Sufu-KO-LIGHT cells cytotoxicity, ATP luminescence; AID 651994;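 active = mean cytotoxicity at 5 µM above about 25%, limit read from the data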;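 also: cells exposed to compound overnight for roughly 16 to 18 hours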
Wnt3a counter – inhibits Wnt3a reporter, counter-screen for Gli-SUFU antagonists; Wnt-LIGHT cells, Wnt3a-driven luciferase reporter, luminescence; AID 651995; shares compounds with Gli-Sufu block; 2,500 tested, 20% active; inhibition, % at 6.25 µM;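 active = mean inhibition above about 25%, limit read from the data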
Each line names hits and unclear results; the compound was inactive in the other large screens (follow-up assays come after a bar, where shown). Most compounds without a hit are left out; they make up all but 2.1% or so of the library.

CCS(=O)(=O)c1nc(S(=O)(=O)c2ccc(C)cc2)c(N2CCOCC2)s1	none | Gli-Sufu confirm inactive | SufuKO cytotox inactive | Wnt3a counter inactive
O=C(NCc1ccc(F)cc1)c1noc2c1CCCC2	none (no result: NR2F2 inh, Env fusion inh, GalR3 antagonist)
Cn1c(=O)c2c(nc(NCc3ccco3)n2CCc2ccccc2)n(C)c1=O	none (no result: Env fusion inh)
Cc1ccc(S(=O)(=O)N(C)C)cc1NC(=S)NC(C)CCC(C)C (configuration not stated)	Gli-Sufu block 56 | Gli-Sufu confirm inactive | SufuKO cytotox inactive | Wnt3a counter inactive
CO[C@H]1CN(C)C(=O)c2cc(NC(C)=O)ccc2OC[C@@H](C)NC[C@H]1C	none (no result: NR2F2 inh, aDG glyco up, Gli-Sufu block, GalR3 antagonist)
Cc1cc(-c2ccc(C)c(S(=O)(=O)NCCCN3CCCCCC3)c2)on1	none
C[C@@H]1CCCCO[C@@H](CN(C)S(=O)(=O)c2cccs2)[C@H](C)CN([C@H](C)CO)C(=O)c2cc(N(C)C)ccc2O1	none (no result: NR2F2 inh, aDG glyco up, Gli-Sufu block, GalR3 antagonist)
Cn1c(=O)c2c(nc(NCc3ccco3)n2Cc2ccc(Cl)cc2Cl)n(C)c1=O	Gli-Sufu block 67 | Gli-Sufu confirm 67 | SufuKO cytotox 29 | Wnt3a counter inactive
Cc1cc(C)cc(NS(=O)(=O)c2ccc(-c3cnc(C4CC4)o3)cc2)c1	Gli-Sufu block 55 | Gli-Sufu confirm 51 | SufuKO cytotox 57 | Wnt3a counter inactive
Cc1noc(C)c1S(=O)(=O)N(C)C[C@H]1Oc2ccc(NC(=O)NC3CCCCC3)cc2CC(=O)N([C@@H](C)CO)C[C@@H]1C	none (no result: NR2F2 inh, aDG glyco up, Gli-Sufu block, GalR3 antagonist)
Cc1ccc(CNC(=O)CCS(=O)(=O)Cc2ccc(C)cc2)cc1	none | Gli-Sufu confirm inactive | SufuKO cytotox inactive | Wnt3a counter inactive
CCCCCCCCCCCC1N=C(N)NC(CCCO)=C1C(=O)OC (configuration not stated)	Gli-Sufu block 78 | Gli-Sufu confirm inactive | SufuKO cytotox inactive | Wnt3a counter 27
CCC(=O)N[C@H]1CC[C@H](CC(=O)NCC2CCCCC2)O[C@@H]1CO	none (no result: NR2F2 inh, aDG glyco up, Gli-Sufu block, GalR3 antagonist)
O=C(OC12CCCN(C1)/C(=C/c1cccnc1)C2)c1ccccc1 (configuration not stated)	none (no result: aDG glyco up, Gli-Sufu block, Env fusion inh, GalR3 antagonist)
Cc1cc(NC(=O)CSc2nnc(Cc3ccccc3)n2C)no1	none
CCn1c(-c2ccsc2)nc2c1c(=O)[nH]c(=O)n2Cc1ccccc1	Gli-Sufu block 62 | Gli-Sufu confirm inactive | SufuKO cytotox inactive | Wnt3a counter inactive
CCn1c(SCC(=O)NCc2ccco2)nc2c1c(=O)n(C)c(=O)n2C	none
O=C(Nc1ccccc1F)N[C@H]1CC[C@H](CCNC(=O)C2CCC2)O[C@@H]1CO	none (no result: NR2F2 inh, aDG glyco up, Gli-Sufu block, GalR3 antagonist)
Cc1cc(-c2ccccc2)cc(-c2ccccc2)[n+]1C	Gli-Sufu block 64.7 | Gli-Sufu confirm 70.4 | SufuKO cytotox 26.9 | Wnt3a counter inactive
C[C@H]1CCCCO[C@H](CN(C)C(=O)C2CCCCC2)[C@@H](C)CN([C@@H](C)CO)C(=O)c2cc(N(C)C)ccc2O1	none (no result: NR2F2 inh, aDG glyco up, Gli-Sufu block, GalR3 antagonist)
Cc1cc(-c2cccs2)c2c(n1)sc1c(=O)[nH]c(=O)[nH]c12	Gli-Sufu block 84 | Gli-Sufu confirm inactive | SufuKO cytotox 31 | Wnt3a counter inactive
O=C(c1ccco1)N1CCN(c2ncnc3c2[nH]c2ccc(Br)cc23)CC1	none (no result: Env fusion inh)
Cc1ccc(CN(C)C(=O)c2ccccc2Sc2ccccc2C#N)cc1	none
Cc1cc(C(=O)NCc2ccccc2)no1	Gli-Sufu block 89 (no result: Env fusion inh) | Gli-Sufu confirm inactive | SufuKO cytotox inactive | Wnt3a counter inactive
N#Cc1ccc(OCC(=O)Nc2ccccc2NS(=O)(=O)c2cccs2)cc1	none | Gli-Sufu confirm inactive | SufuKO cytotox inactive | Wnt3a counter inactive
O=C(c1cc2ccccc2[nH]1)N1CCOCC1	none
Cc1cccc(NC(=O)CSc2nnc(-c3cc(C)n(-c4ccccc4)c3C)o2)c1C	none
Cc1cc(C(=O)NNCc2ccccc2)no1	none
C[C@H](CO)N1C[C@H](C)[C@H](CN(C)CC2CC2)OCCCC[C@H](C)Oc2ccc(NC(=O)Cc3ccccc3)cc2C1=O	none (no result: NR2F2 inh, aDG glyco up, Gli-Sufu block, GalR3 antagonist)
COc1ccc(NC(=O)c2cccc(N3C(=O)C4C5C=CC(C6CC56)C4C3=O)c2)c(OC)c1 (configuration not stated)	Gli-Sufu block 55.5 | Gli-Sufu confirm inactive | SufuKO cytotox inactive | Wnt3a counter inactive
COc1ccc(C[C@H]2CCn3cc(nn3)COC[C@H](CC(C)C)NC2=O)cc1	none (no result: NR2F2 inh, aDG glyco up, Gli-Sufu block, GalR3 antagonist)
C[C@H](CO)N1C[C@H](C)[C@@H](CN(C)C(=O)c2ccc3c(c2)OCO3)Oc2ncc(C#CCN(C)C)cc2C1=O	none (no result: NR2F2 inh, aDG glyco up, Gli-Sufu block, GalR3 antagonist)
COc1ccc(CNC2CCN(Cc3ccccc3)CC2)cc1	Gli-Sufu block 58 | Gli-Sufu confirm inactive | SufuKO cytotox inactive | Wnt3a counter inactive
C[C@H](CO)N1C[C@H](C)[C@H](CN(C)Cc2ccc(Cl)c(Cl)c2)Oc2ccc(NS(=O)(=O)c3cccs3)cc2CC1=O	none (no result: NR2F2 inh, aDG glyco up, Gli-Sufu block, GalR3 antagonist)
O=C(C[C@H]1CC[C@H]2[C@@H](COC[C@H](O)CN2C(=O)Nc2ccc(Cl)c(Cl)c2)O1)NC1CCC1	none (no result: NR2F2 inh, aDG glyco up, Gli-Sufu block, GalR3 antagonist)
COc1cc2c(cc1OC)C(COc1ccccc1OC)N(C(=O)c1ccco1)CC2 (configuration not stated)	Gli-Sufu block 61.6 | Gli-Sufu confirm inactive | SufuKO cytotox inactive | Wnt3a counter inactive
COc1ccc2c(c1)nc(SCC(C)O)n2C (configuration not stated)	none
COc1ccc(N2CCN(C(=O)COC(=O)c3c(-c4ccccc4)noc3C)CC2)cc1	Gli-Sufu block 65.1 | Gli-Sufu confirm inactive | SufuKO cytotox inactive | Wnt3a counter inactive
Cc1ccc(NC(=S)Nc2ccc(S(=O)(=O)N3CCOCC3)cc2)cc1S(=O)(=O)N1CCOCC1	none | Gli-Sufu confirm inactive | SufuKO cytotox inactive | Wnt3a counter inactive
O=C(N[C@H]1CC[C@@H](CCNS(=O)(=O)c2ccccc2Cl)O[C@H]1CO)c1ccc(F)cc1	none (no result: NR2F2 inh, aDG glyco up, Gli-Sufu block, GalR3 antagonist)
C=CCN(C(=O)Cn1nc(C)n2c(cc3cc(C)ccc32)c1=O)c1ccccc1	Gli-Sufu block 63 | Gli-Sufu confirm inactive | SufuKO cytotox inactive | Wnt3a counter inactive
CCC1(O)C(=O)OCc2c1cc1n(c2=O)Cc2cc3cc(O)ccc3nc2-1 (configuration not stated)	none (no result: Env fusion inh) | Gli-Sufu confirm 64 | SufuKO cytotox 51 | Wnt3a counter inactive
CCNc1ccc(C(=O)OC(C(=O)NC(N)=O)C(C)C)cc1[N+](=O)[O-] (configuration not stated)	Gli-Sufu block 59 | Gli-Sufu confirm inactive | SufuKO cytotox inactive | Wnt3a counter inactive
O=C(C[C@H]1C[C@H]2c3cc(NS(=O)(=O)c4ccc(F)cc4)ccc3O[C@H]2[C@@H](CO)O1)NCc1cccc(F)c1	none (no result: NR2F2 inh, aDG glyco up, Gli-Sufu block, GalR3 antagonist)
CCOC(=O)C(C(=O)OCC)C(C)(C)/C(C)=N\Nc1ccc([N+](=O)[O-])cc1[N+](=O)[O-]	Env fusion inh inconclusive | Gli-Sufu confirm inactive | SufuKO cytotox 29.0 | Wnt3a counter 68.7
